Values without a mark were called inactive.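 How the source made its calls: active = AUC reduced over 20% with Padj below 0.05 in at least 2 of 3 replicates; inactive = otherwise.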
System: Collinsella aerofaciens
Assay: growth AUC relative to DMSO control (median of replicates) (fraction); higher = more growth (less inhibition), active = hit call of the paper
Conditions: 20 µM; 24 h
In short: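 Starting at OD600 0.05, gut bacterial monocultures in mGAM were grown anaerobically at 37 °C with 20 µM compound (1% DMSO) under pierced gas-permeable seals. OD600 was read every hour for 24 h, and the lowest OD of each curve was set to 0. Area under the growth curve was normalised to the plate median of solvent-only wells, or to row and column medians on the industrial chemical plate, and the median of three biological replicates grown on separate days is given.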

| Structure (SMILES) | growth AUC |
| --- | --- |
| C=CCOC(Cn1ccnc1)c1ccc(Cl)cc1Cl.O=S(=O)(O)O (centres undefined) | 0.845 |
| c1ccc(-c2ccccc2)cc1 | 0.963 |
| CCOC(=O)C(SP(=S)(OC)OC)c1ccccc1 (centres undefined) | 1 |
| Nc1nc(N)nc(Cl)n1 | 0.992 |
| NC(=O)/N=C1/SCCN1Cc1ccc(Cl)nc1 | 1.01 |
| CON(C)C(=O)Nc1ccc(Br)c(Cl)c1 | 1 |
| CC(C)C(C(=O)OC(C#N)c1cccc(Oc2ccccc2)c1)c1ccc(OC(F)F)cc1 (centres undefined) | 1.01 |
| O=[N+]([O-])c1c(Cl)c(Cl)cc(Cl)c1Cl | 1.05 |
| Clc1ccc(C2(Cn3cncn3)CC(Br)CO2)c(Cl)c1 (centres undefined) | 0.951 |
| CC(C)N1C(=O)N(c2ccccc2)CSC1=NC(C)(C)C | 0.971 |
| CNC1=C(c2cccc(C(F)(F)F)c2)C(=O)C(c2ccccc2)O1 (centres undefined) | 1.02 |
| CCOP(=S)(OCC)Oc1cc(C)nc(C(C)C)n1 | 0.986 |
| CCOP(=S)(OCC)SCS(=O)(=O)C(C)(C)C | 1.02 |
| COc1nc(C)nc(NC(=O)NS(=O)(=O)c2ccccc2Cl)n1 | 1.04 |
| CCOP(=S)(OCC)Oc1cnccn1 | 0.993 |
| O=c1[nH]c2c(c(=O)n1C1CCCCC1)CCC2 | 0.95 |
| COC[C@H](C)N(C(=O)CCl)c1c(C)csc1C | 1 |
| CC(C)N(C(=O)CCl)c1ccccc1 | 1.05 |
| ClC1=C(Cl)C2(Cl)C(CBr)CC1(Cl)C2(Cl)Cl (centres undefined) | 0.957 |
| COC(=O)COc1cc(Cl)c(Cl)cc1Cl | 1 |

| Structure (SMILES) | growth AUC |
| --- | --- |
| COP(=S)(OC)Oc1ccc([N+](=O)[O-])c(C)c1 | 0.952 |
| COC(=O)C(C)N(C(=O)c1ccco1)c1c(C)cccc1C (centres undefined) | 0.913 |
| Cc1ccc(N(SC(F)(Cl)Cl)S(=O)(=O)N(C)C)cc1 | 0.989 |
| CCOC(=O)CC(SP(=O)(OC)OC)C(=O)OCC (centres undefined) | 0.973 |
| COc1cc(OC)nc(NC(=O)NS(=O)(=O)c2ncccc2C(F)(F)F)n1 | 0.972 |
| c1ccc2c(c1)cc1ccc3cccc4ccc2c1c34 | 1.03 |
| CS(=O)(=O)c1cc(C(F)(F)F)ccc1C(=O)c1cnoc1C1CC1 | 1 |
| O=C(NC(=O)c1c(F)cccc1F)Nc1ccc(CO/N=C(\c2ccc(Cl)cc2)C2CC2)cc1 | 0.963 |
| CNC(=O)Oc1cc(C)c(S(C)(=O)=O)c(C)c1 | 1.01 |
| O=C(O)c1ccc(=O)[nH]c1 | 0.977 |
| N#Cc1c[nH]cc1-c1cccc(Cl)c1Cl | 0.935 |
| CCOP(=S)(OCC)SCS(=O)CC (centres undefined) | 1.01 |
| CNC(=O)O/N=C/C(C)(C)S(C)(=O)=O | 1.01 |
| COc1nc(NC(C)C)nc(NC(C)C)n1 | 0.995 |
| CC(=O)O.CC(=O)O.CC(=O)O.NC(N)=NCCCCCCCCNCCCCCCCCN=C(N)N | 0.871 |
| OCC1C(CO)C2(Cl)C(Cl)=C(Cl)C1(Cl)C2(Cl)Cl (centres undefined) | 0.947 |
| Nc1cc(Cl)cc(C(=O)O)c1Cl | 1.06 |
| N#Cc1nn(-c2c(Cl)cc(C(F)(F)F)cc2Cl)c(N)c1S(=O)C(F)(F)F (centres undefined) | 1.04 |
| O=[N+]([O-])c1ccccc1 | 0.951 |

— the supplement of paper PMC12669032
